# Source: PubChem BioAssay
# The source made the active and inactive calls.
# How the values were obtained:
# [1] = small molecules captured by biotinylated probe aFSTL3 – biochemical, small-molecule microarray, fluorescence 635/667, stem cell growth factor project, primary screen (AID 1064); conditions: higher = more signal;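 further: measures binding of the biotinylated anti-FSTL3 antibody to printed compounds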
# [2] = binders from COS7 lysate, DM2A8 probe, primary screen, torsin A project, cell lysate, small-molecule microarray, fluorescence 635/667 (AID 1065); conditions: higher = more signal, COS7 lysate expressing mutant human TOR1A
# [3] = small molecules captured by biotinylated probe aFGF2 – biochemical, small-molecule microarray, fluorescence 635/667, stem cell growth factor project, primary screen (AID 1067); conditions: higher = more signal;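 further: measures binding of biotinylated aFGF2 protein to printed compounds on slides; z-score merges feature fluorescence and signal-to-noise across triplicate slides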
# [4] = small molecules captured by biotinylated probe aFGF10 – biochemical, small-molecule microarray, fluorescence 635/667, stem cell growth factor project, primary screen (AID 1071); conditions: higher = more signal;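 further: score merges 667 nm spot intensity and signal to noise from triplicate slides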
# [5] = molecular target: Neurogenic locus notch homolog protein 2 (Homo sapiens) (UniProt Q04721); assay: small molecules binding Notch2 protein – biochemical, small-molecule microarray, 635 nm fluorescence, stem cell growth factors, primary screen (AID 1073); conditions: higher = more signal
# [6] = molecular target: Pro-neuregulin-1, membrane-bound isoform (Homo sapiens) (UniProt Q02297); assay: small molecules binding neuregulin-1 protein – biochemical, small-molecule microarray, fluorescence 635/667, psychiatric disease protein project, primary screen (AID 1075); conditions: NRG1 binding, 635 nm fluorescence, higher = more signal;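 further: score combines 667 nm spot fluorescence with signal to noise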
# [7] = system: Neuregulin-1 EGF-like domain; assay: small molecules binding NRG1 EGF domain – biochemical, small-molecule microarray, 635 nm fluorescence, primary screen (AID 1081); conditions: higher = more signal;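 further: binding of the protein to compounds printed on small-molecule microarray slides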
# [8] = FRG1 expression reporter modulators in myotubes – cell-based, C2C12 myotubes, firefly/Renilla luciferase, luminescence, FRG1 inhibition for FSHD, primary screen (AID 1084); conditions: FRG1 promoter luciferase, higher = more signal, called active from +8 up or from −8 down
# [9] = small molecules captured by biotinylated probe aFST – biochemical, small-molecule microarray, fluorescence 635/667, stem cell growth factor project, primary screen (AID 1086); conditions: higher = more signal;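 further: score merges 667 nm fluorescence with signal-to-noise of each printed compound spot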
# [10] = binders of probe aHhip on microarray, primary screen, stem cell growth factor project, biochemical, small-molecule microarray, fluorescence 635/667 (AID 1087); conditions: higher = more signal;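 further: score merges spot fluorescence at 667nm with spot signal to noise ratio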
# Neurogenic locus notch homolog protein 2 (Homo sapiens), sequence (Q04721 whole entry, looked up, canonical isoform): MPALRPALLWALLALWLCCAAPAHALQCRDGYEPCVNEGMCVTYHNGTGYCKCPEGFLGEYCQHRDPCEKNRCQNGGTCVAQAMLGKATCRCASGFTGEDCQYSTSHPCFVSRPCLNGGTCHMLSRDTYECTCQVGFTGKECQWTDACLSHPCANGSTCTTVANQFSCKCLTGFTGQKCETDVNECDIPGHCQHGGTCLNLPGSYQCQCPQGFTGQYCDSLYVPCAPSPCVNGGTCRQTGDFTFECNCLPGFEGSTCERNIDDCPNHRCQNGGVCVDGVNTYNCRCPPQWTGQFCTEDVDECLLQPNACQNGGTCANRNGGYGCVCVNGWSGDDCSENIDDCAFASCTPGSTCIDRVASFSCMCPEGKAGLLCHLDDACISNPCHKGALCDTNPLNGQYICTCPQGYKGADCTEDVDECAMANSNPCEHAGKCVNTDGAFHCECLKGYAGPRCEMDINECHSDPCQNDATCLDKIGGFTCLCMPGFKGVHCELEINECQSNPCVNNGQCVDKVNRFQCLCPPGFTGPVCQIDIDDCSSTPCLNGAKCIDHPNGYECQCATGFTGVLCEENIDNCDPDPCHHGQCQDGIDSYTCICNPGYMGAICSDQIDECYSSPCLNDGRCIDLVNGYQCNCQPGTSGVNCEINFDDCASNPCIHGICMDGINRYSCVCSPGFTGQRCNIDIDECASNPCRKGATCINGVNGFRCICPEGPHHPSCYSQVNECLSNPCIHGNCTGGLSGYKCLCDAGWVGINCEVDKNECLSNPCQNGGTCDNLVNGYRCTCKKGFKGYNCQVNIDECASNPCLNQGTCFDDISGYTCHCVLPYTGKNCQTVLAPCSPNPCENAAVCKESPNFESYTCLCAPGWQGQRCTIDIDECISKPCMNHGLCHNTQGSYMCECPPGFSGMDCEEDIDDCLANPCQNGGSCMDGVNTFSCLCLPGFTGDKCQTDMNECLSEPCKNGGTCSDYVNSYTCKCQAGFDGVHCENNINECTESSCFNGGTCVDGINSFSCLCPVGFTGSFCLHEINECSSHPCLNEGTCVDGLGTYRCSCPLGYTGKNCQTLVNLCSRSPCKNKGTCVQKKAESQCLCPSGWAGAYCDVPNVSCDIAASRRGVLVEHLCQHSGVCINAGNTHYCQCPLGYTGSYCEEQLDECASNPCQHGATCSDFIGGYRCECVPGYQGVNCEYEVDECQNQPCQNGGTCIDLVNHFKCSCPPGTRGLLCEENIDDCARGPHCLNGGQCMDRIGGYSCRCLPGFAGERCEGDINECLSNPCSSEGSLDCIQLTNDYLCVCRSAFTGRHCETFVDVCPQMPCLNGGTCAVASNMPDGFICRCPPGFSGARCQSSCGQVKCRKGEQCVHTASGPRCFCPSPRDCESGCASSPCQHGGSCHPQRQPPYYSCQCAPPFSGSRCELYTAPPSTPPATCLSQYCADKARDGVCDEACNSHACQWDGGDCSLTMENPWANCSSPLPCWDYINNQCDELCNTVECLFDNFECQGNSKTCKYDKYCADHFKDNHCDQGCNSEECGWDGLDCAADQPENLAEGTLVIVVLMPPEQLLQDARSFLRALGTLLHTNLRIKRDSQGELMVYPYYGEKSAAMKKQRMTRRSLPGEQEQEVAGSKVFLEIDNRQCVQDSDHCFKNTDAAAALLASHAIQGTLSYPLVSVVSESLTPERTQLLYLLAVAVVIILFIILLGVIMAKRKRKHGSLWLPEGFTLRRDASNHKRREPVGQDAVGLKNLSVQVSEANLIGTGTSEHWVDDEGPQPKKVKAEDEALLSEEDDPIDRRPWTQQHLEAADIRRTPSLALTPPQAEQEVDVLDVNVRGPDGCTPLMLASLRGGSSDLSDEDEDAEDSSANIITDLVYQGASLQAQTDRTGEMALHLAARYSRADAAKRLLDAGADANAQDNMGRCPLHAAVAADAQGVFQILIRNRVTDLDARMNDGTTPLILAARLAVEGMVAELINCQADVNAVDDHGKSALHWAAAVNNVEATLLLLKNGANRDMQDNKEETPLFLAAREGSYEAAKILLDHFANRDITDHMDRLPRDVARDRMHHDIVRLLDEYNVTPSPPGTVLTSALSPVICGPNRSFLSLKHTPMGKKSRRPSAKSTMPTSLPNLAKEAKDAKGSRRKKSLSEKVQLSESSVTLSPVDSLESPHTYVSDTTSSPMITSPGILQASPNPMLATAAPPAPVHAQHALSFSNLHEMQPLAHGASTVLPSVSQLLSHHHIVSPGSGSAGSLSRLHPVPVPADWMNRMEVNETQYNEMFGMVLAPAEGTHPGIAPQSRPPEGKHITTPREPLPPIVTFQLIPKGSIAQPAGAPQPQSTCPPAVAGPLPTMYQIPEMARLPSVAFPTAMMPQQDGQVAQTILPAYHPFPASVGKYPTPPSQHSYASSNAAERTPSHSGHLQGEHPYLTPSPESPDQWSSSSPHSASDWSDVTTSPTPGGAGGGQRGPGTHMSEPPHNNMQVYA
# Pro-neuregulin-1, membrane-bound isoform (Homo sapiens), sequence (Q02297 whole entry, looked up, the tested form may be a part, canonical isoform): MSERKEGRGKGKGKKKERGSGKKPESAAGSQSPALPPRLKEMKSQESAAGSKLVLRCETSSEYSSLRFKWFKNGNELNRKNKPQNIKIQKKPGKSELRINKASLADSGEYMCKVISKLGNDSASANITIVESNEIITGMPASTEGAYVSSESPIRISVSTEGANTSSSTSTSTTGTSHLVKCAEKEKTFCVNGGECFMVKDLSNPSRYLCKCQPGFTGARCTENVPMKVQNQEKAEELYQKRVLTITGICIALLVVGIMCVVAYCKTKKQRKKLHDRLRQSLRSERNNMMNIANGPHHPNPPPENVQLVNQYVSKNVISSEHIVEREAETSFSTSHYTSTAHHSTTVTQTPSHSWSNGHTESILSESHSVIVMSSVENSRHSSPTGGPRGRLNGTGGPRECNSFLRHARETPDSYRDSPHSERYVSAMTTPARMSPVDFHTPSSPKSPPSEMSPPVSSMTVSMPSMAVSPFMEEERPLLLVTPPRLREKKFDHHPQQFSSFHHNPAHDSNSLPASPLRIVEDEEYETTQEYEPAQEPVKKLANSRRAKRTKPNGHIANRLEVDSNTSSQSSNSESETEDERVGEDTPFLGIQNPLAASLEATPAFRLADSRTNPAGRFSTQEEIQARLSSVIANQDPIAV
SMILES,composite z-score [1],composite z-score [2],composite z-score [3],composite z-score [4],composite z-score [5],composite z-score [6],composite z-score [7],z-score [8],composite z-score [9],composite z-score [10]
C=C[C@H](C)[C@@H](OC(=O)Nc1ccc(OC)cc1)c1ccc(O)c2ccccc12,0.358,0.357,-0.142,-0.225,-1.53,0.3,1.27,4.09 (inactive),-0.344,-0.37
C=CCC(OC(C)=O)[C@@H]1[C@@H](N(Cc2ccc(-c3ccccc3)cc2)C(=O)Cc2ccc(OC)cc2)c2cc(OCCCO)ccc2N1C(=O)Cc1ccc2ccccc2c1 (stereo not given in full),-0.214,0.735,-0.0891,0.0163,-0.299,-0.32,-0.504,-0.952 (inactive),0.0346,-0.144
COCCOC(=O)N1C(=O)[C@@]2(c3cc(C#CC4(O)CCCCCC4)ccc31)[C@H](c1ccc(OCCO)cc1)N1[C@H](c3ccccc3)[C@H](c3ccccc3)OC(=O)[C@H]1[C@@H]2C(=O)N1CCN(c2ncccn2)CC1,-0.407,0.485,-0.0242,0.612,1.03,1.09,0.966,-0.254 (inactive),0.557,-0.0645
COC(=O)[C@@]1(Cc2ccc(OC)cc2)[C@H]2c3cc(C(=O)N(C)C)n(Cc4ccccn4)c3C[C@H]2CN1C(=O)c1ccccc1,1.19,2.08,0.0395,-0.175,1.4,2.35,0.89,0.0734 (inactive),0.852,0.408
COC(=O)[C@@]1(Cc2ccccc2)[C@H]2c3cc(C(=O)N(C)C)n(Cc4ccsc4Br)c3C[C@H]2CN1C(=O)c1ccccc1,0.102,0.106,0.215,0.746,1.61,0.823,1.12,0.332 (inactive),1.67,-0.113
CC(=O)n1cc(C(O)C2C=CC3C(=O)N(c4ccccc4)C(=O)C3N2Nc2ccc([N+](=O)[O-])cc2)c2ccccc21 (stereo not given),0.889,1.44,-0.0605,-0.0938,1.24,1.23,1.22,-0.438 (inactive),1.02,0.0274
